Measured values published in PubChem BioAssay (NCI).
This is part of a sample that, as a whole, favours compounds with a hit. Of some 79,000 tested, about 15% had one in any assay. Cut-off read from the data, not from the text of the source: active = growth inhibition above about 70%; inactive = the rest.

Tests used:
[1] = NCI Yeast Anticancer Drug Screen. Data for the rad50 strain (AID 155);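 note: 0% = growth of vehicle-only cultures of the same strain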; conditions: S. cerevisiae rad50 strain growth inhibition; at 50.0 µM; stronger effect = higher value
In short: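 DNA repair mutant yeast, compound exposure, growth read-out; inhibition is taken relative to vehicle.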

[2] = NCI Yeast Anticancer Drug Screen. Data for the mec2-1 strain (AID 157); conditions: S. cerevisiae mec2-1 strain, at 50.0 µM, stronger effect = higher value
In short: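 Yeast mec2-1 mutant treated with compound. Readout: growth inhibition vs vehicle controls.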

[3] = NCI Yeast Anticancer Drug Screen. Data for the sgs1 mgt1 strain (AID 161);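 note: 0% = growth of cultures given vehicle only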; conditions: S. cerevisiae sgs1 mgt1 strain, at 50.0 µM, stronger effect = higher value
In short: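 Inhibition of yeast growth, normalised to vehicle-treated controls, is reported for a strain bearing genetic alterations in DNA damage repair.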

[4] = NCI Yeast Anticancer Drug Screen. Data for the cln2 rad14 strain (AID 165);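 note: 0% = growth equal to vehicle treated cultures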; conditions: S. cerevisiae cln2 rad14 strain, at 50.0 µM, stronger effect = higher value
In short: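 cln2 rad14 yeast strain; compound exposure; growth inhibition read vs vehicle controls.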

[5] = NCI Yeast Anticancer Drug Screen. Data for the bub3 strain (AID 167); conditions: S. cerevisiae bub3 mutant strain, at 50.0 µM, stronger effect = higher value
In short: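 In this screen, a yeast mutant lacking normal mitotic checkpoint function is challenged with compound. Relative growth versus vehicle gives the inhibition value.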

[6] = NCI Yeast Anticancer Drug Screen. Data for the mlh1 rad18 strain (AID 175); conditions: S. cerevisiae mlh1 rad18 strain growth inhibition; at 50.0 µM; stronger effect = higher value
In short: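 Yeast w/ defined DNA-repair lesions; compound exposure; growth vs vehicle controls → % inhibition.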

Measured: growth inhibition

CC(=O)c1cccc(NC(=O)c2cccc(Cl)c2)c1
inactive: [1] -1.9% | [2] -4.3% | [3] 24.5% | [4] -16.1% | [5] 20.4% | [6] 20.9%

O=C1CC[C@H](NC(=O)Cc2ccccc2)C(=O)N1
inactive: [1] -11.8% | [2] -6.55% | [3] -14.4% | [4] 6.35% | [5] -11.9% | [6] -13.6%

CC(=O)NC(CCCCNC(=O)NCCCl)C(=O)NCc1ccccc1 (configuration not stated)
inactive: [1] 3.3% | [2] -22.8% | [3] -2.85% | [4] 20.8% | [5] -12% | [6] -8.9%

COc1cc(N=Nc2c[nH]c3ccccc23)c(OC)cc1N=Nc1ccc([N+](=O)[O-])cc1
inactive: [1] 26.3% | [2] 16.8% | [3] 0.6% | [4] -22% | [5] 13.7% | [6] 34.8%

COc1cc(OC)c(-c2oc3ccccc3c(=O)c2O)c(OC)c1
inactive: [1] -9.5% | [2] 12.7% | [3] 2.4% | [4] -13.2% | [5] 4.65% | [6] -5.45%

CCOC(=O)NC(=Cc1ccccn1)c1ccc(Cl)cc1 (mixture of isomers)
inactive: [1] 7.7% | [2] -3.1% | [3] -8.35% | [4] -0.7% | [5] 4.25% | [6] 28.6%

O=C(Nc1ccccc1-c1ccccc1)c1cccnc1
inactive: [1] 2.65% | [2] 22.6% | [3] 9.2% | [4] 8.1% | [5] -11.2% | [6] 5.45%

OCC1(c2ccccc2)CCNCC1
inactive: [1] -8.7% | [2] -4.9% | [3] -2.1% | [4] -0.7% | [5] -9.7% | [6] 26.6%

CC(=O)NNC(=S)/N=C/c1c(C)[nH]n(-c2ccccc2)c1=O
inactive: [1] 4.6% | [2] -7.95% | [3] -22.1% | [4] 2.65% | [5] -6.85% | [6] 17.6%

O=C(N/N=C/c1ccccc1)c1c(F)c(F)c(F)c(F)c1F
inactive: [1] -27.6% | [2] 9% | [3] -32.9% | [4] 12.2% | [5] 0.6% | [6] 0.6%

CC(=O)c1cc2c(cc1C(C)C)C(C)(C)C(C)CC2(C)C (configuration not stated)
inactive: [1] -19.6% | [2] -19.2% | [3] 13.8% | [4] 29.4% | [5] -41.9% | [6] 17.4%

O=c1sccc2ccccc12
inactive: [1] 28.1% | [2] 25.4% | [3] 2.5% | [4] 9.4% | [5] 10.3% | [6] 1.35%

OCCSC(SCCO)=C(SCCO)SCCO
inactive: [1] 9.85% | [2] -15.7% | [3] -1.55% | [4] -13.2% | [5] 1.35% | [6] 2.75%

CN(C(N)=O)C1CCCC1
inactive: [1] 12% | [2] -21.3% | [3] -5.65% | [4] 1.4% | [5] 9.4% | [6] 6.35%

CC(=O)N(C(=O)CC(=O)N1N=C(c2ccccc2)C(N=Nc2ccccc2[N+](=O)[O-])C1=O)c1ccc(Cl)cc1 (configuration not stated)
inactive: [1] -4.3% | [2] -21.8% | [3] -0.2% | [4] -37% | [5] -27.2% | [6] -19%

CCN(CC)CCNC(=O)c1ccccc1NC(=O)C(=O)Nc1ccccc1C(=O)NCCN(CC)CC
inactive: [1] -46.9% | [2] -13.2% | [3] -55.2% | [4] -5.15% | [5] -60.3% | [6] -41.6%

Cc1cc(NC(=O)CCc2ccc(N3C(N)=NC(N)=NC3(C)C)cc2)ccc1S(=O)(=O)O
inactive: [1] 38.1% | [2] -5.55% | [3] 8.05% | [4] -14.4% | [5] 2.05% | [6] -5.55%

CCN(CC)CCCn1cnc2ncccc2c1=O
inactive: [1] -12.3% | [2] -5.7% | [3] 8.8% | [4] 21% | [5] -9.2% | [6] -3.3%

CN(C)C(=O)Nc1ccc2c(c1)OCO2
inactive: [1] 0.8% | [2] 8.6% | [3] -1.4% | [4] -31.9% | [5] -13.2% | [6] 9.45%

CCOC(=O)C(O)(NC(=O)c1ccc(F)cc1)C(F)(F)F (configuration not stated)
inactive: [1] 12.2% | [2] 1.85% | [3] -9.9% | [4] 17.1% | [5] -10.2% | [6] -23.9%

NC(=S)N/N=C/c1cccc(CC(O)(C(F)(F)F)C(F)(F)F)n1
inactive: [1] 2.6% | [2] 7.1% | [3] 3.7% | [4] -28.4% | [5] -2.1% | [6] 24%

CN1CCCCC1C(O)CO (configuration not stated)
inactive: [1] 11.4% | [2] -5.7% | [3] -8.05% | [4] -47.4% | [5] -3.2% | [6] -27.1%

CC(=O)OC1CCC2(C)C(=CCC3C2CCC2(C)C3CCC23SCCS3)C1 (configuration not stated)
inactive: [1] 24% | [2] -3% | [3] 4.25% | [4] -60.1% | [5] -2.9% | [6] 9.6%

COc1ccc2nccc(C(=O)CCC3CCN(C(=O)c4ccc([N+](=O)[O-])cc4)CC3C(CBr)CCBr)c2c1 (configuration not stated)
inactive: [1] 16.7% | [2] 6.35% | [3] 26.6% | [4] -1.85% | [5] 6.2% | [6] 34.2%

CC1(C)COC(c2ccc(C(C)(C)C)cc2C(O)(c2cc(C(C)(C)C)ccc2C2=NC(C)(C)CO2)c2cc(C(C)(C)C)ccc2C2=NC(C)(C)CO2)=N1
inactive: [1] -8.8% | [2] -4.2% | [3] 7% | [4] -5.5% | [5] 28.6% | [6] -1.1%

COc1ccc2c(c1)CCC1=C2CC2C(=O)C1(C)CCC2(C)OC(C)=O (configuration not stated)
inactive: [1] -4.35% | [2] -11.1% | [3] -1.3% | [4] -40.5% | [5] 10.1% | [6] -14.2%

CCOC(=O)C(=O)Nc1ccccc1
inactive: [1] 43.8% | [2] -1.4% | [3] 21% | [4] -21.1% | [5] -4.15% | [6] 18.8%

O=C1CN(C(=O)Nc2ccccc2)c2ccccc2N1
inactive: [1] 26.6% | [2] -25.5% | [3] -8.3% | [4] 4.55% | [5] 7% | [6] -5.5%

CCSc1nnc(-c2ccccc2)nc1Cc1ccc(OC)cc1
inactive: [1] -38.2% | [2] -13.2% | [3] -62.7% | [4] -12.8% | [5] -30.5% | [6] -39.5%

Clc1ccc2c(Cl)ncnc2c1I
inactive: [1] -2.5% | [2] -13.8% | [3] 28.9% | [4] 3% | [5] 4.4% | [6] -4.2%

N#Cc1ccc(OCCCCCOc2ccc(C#N)cc2I)c(I)c1
inactive: [1] -4.5% | [2] -2.05% | [3] -8% | [4] -22.8% | [5] -0.85% | [6] -44.1%

C=C(C)C(=O)NC(N)=NC#N
inactive: [1] -44% | [2] -9.25% | [3] -5.4% | [4] -13.8% | [5] -1.55% | [6] 6.15%

C[N+]1(C)CCCC(CO)(c2ccccc2)CC1 (configuration not stated)
inactive: [1] 10.2% | [2] 13% | [3] 3.3% | [4] -15.5% | [5] 14.9% | [6] 7.7%

O=C(OCc1ccccc1)c1ccc(Cl)cc1
inactive: [1] 22.9% | [2] 5.7% | [3] 20.6% | [4] 15.2% | [5] -1.65% | [6] 4.4%

COc1ccc([N+](=O)[O-])cc1NS(=O)(=O)c1ccc(NC(C)=O)cc1
inactive: [1] 1.6% | [2] 18.7% | [3] -5.55% | [4] -1.25% | [5] 23.8% | [6] -19%

COc1ccccc1/C=C1\C(=O)N(C(=O)Cc2ccccc2)N=C1C
inactive: [1] -4.4% | [2] -8.15% | [3] -54.2% | [4] -10.8% | [5] -3.85% | [6] -25.4%

CCCCCCCCC(=O)OCC(=O)c1ccc(-c2ccccc2)cc1
inactive: [1] 10.8% | [2] -15.3% | [3] 3.35% | [4] -7.85% | [5] 3.3% | [6] 3.65%
